Compounds with a hit are over-represented: about 5.2% of the library has one in this group of screens.
Tau fluor cs = counter-screen for tau fibril formation inhibitors; 280,000 compounds, 0.93% hits; Potency, µM (titrated, usually from 57.7 µM), for the others: top-dose activity change, negative = decrease; AID 1463; tau K18 P301L Alexa594 fluorescence, heparin fibrillization; also: potency is read from the fitted curve at half-maximal effect; nearly all actives have a fitted effect of over 55% in size
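Human K18 P301L tau (15 uM unlabeled plus 0.24 uM Alexa 594-labeled, final) in 100 mM sodium acetate pH 7 was mixed with compound and 20 uM heparin and incubated 6 hr at 37 C.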
FBPA coupling cs = counter-screen for Giardia aldolase inhibitors: coupling enzyme system; activity change, negative = inhibition, % at 58.2 µM, hits read low; 290,000 compounds, 0.67% hits; coupling enzyme system counterscreen, AmpLite Red fluorescence; in the data active = activity change below about -30%
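Fluorescence at 525 nm excitation and 598 nm emission measured inhibition of the coupled detection system without aldolase. Compounds (at 57.5 uM final) were preincubated 10 min at room temperature with coupling enzyme reagent before a 20 min substrate/AmpLite Red step.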
Tau fibril ThT = inhibitors of human tau fibril formation, thioflavin T binding; Potency, µM (top dose mostly 57.4 µM), inactives show at the top dose activity, negative = inhibition, usual class: inhibitors; 270,000 compounds, 2.1% hits; AID 1460; P10636; recombinant tau K18 P301L (four-repeat tau fragment), heparin-induced fibrillization, ThT fluorescence; also: potency is read from the fitted curve at half-maximal effect; nearly all actives have a fitted effect of over 55% in size
Target sequence (P10636 561-689 P618L limits assumed): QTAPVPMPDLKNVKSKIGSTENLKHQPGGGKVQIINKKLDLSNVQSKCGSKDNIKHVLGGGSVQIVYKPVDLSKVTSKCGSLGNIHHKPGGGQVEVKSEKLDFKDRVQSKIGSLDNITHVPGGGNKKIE
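Recombinant human tau K18 fragment […] carrying P301L, 15 uM unlabeled plus 0.24 uM Alexa 594-labeled, was fibrillized with 20 uM heparin in 100 mM sodium acetate pH 7 for 6 hr at 37 C; 30 uM ThT fluorescence read after 1 hr.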
Sfp PPTase inh = inhibitors of Bacillus subtilis Sfp phosphopantetheinyl transferase | 310,000 compounds, 3.5% hits | Q9F4F7 | Potency, µM, without a hit: largest response in the series, negative = inhibition, usual class: inhibitors | Biochemical Sfp PPTase activity, qHTS | AID 1490;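 also: the enzyme is Sfp with the accession as filed and its product quenches rhodamine fluorescence; potency is read from the fitted curve at half-maximal effect; 0% = enzyme reaction without inhibitor and -100% = no enzyme wells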
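Reaction rates are the 30-min fluorescence difference (ex 525, em 598 nm) in wells containing 15 nM Sfp, 5 uM rhodamine-CoA and 12.5 uM BHQ-2-YbbR at pH 7.6 with 10 mM MgCl2.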
Tau FP inhib = blocks human tau fibril formation measured by polarization; P10636; K18 P301L tau heparin fibrillization, Alexa594 FP, 6 h; Potency, µM (titrated, usually from 57.7 µM), for inactives: top-dose activity, negative = inhibition, actives largely listed as inhibitors; 280,000 compounds, 0.39% hits; also: potency is read from the fitted curve at half-maximal effect; nearly all actives have a fitted effect of over 55% in size
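Read-out: fluorescence polarization of Alexa 594-labeled tau (0.24 uM), 555 nm excitation, 632 nm emission. Mixtures held 15 uM unlabeled K18 P301L, compound and 20 uM heparin, pH 7 acetate buffer, incubated 6 hr at 37 C.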
Numbers without * were called inactive; ? = inconclusive; nt = not tested or not shown; [ ] = another dose, or the depositor's remark. Unless noted, calls follow the shape of the dose curve; as a rule, active = well fitted curve in the direction sought with a large enough effect; inconclusive = small, poorly fitted or top-dose-only effect, or another doubt; inactive = no such curve, though single readings can be large; an effect the other way counts as inactive or inconclusive. Unless noted, % is scaled to controls: 0 for no effect and ±100 for the full control effect.

SMILES | Tau fluor cs | FBPA coupling cs | Tau fibril ThT | Sfp PPTase inh | Tau FP inhib
COc1ccc2nc(-c3ccco3)c(-c3ccco3)nc2c1 | 7.9µM*[quencher] | -32* | 4.5µM* | 7.1µM* | ?
Cc1cc(C)c2c(=O)n(CC(=O)Nc3cccc(Cl)c3C)sc2n1 | ? | 3 | nt | 2.5µM* | 20µM*
COc1ccc(CCNC(=O)Cn2cc(S(=O)(=O)Cc3ccccc3F)c3ccccc32)cc1OC | -19% | nt | -12% | nt | 4%
CC(C)c1ccc(/C=C/C(=O)n2nnc3ccccc32)cc1 | -15% | 2 | 20µM* | -26% | ?
Cc1ccc(CCNC(=O)c2sc3ncccc3c2-n2c(C)ccc2C)cc1 | -15% | nt | ? | nt | 1%
CC(=O)c1ccc(-n2c(CCC(=O)O)ccc2-c2ccccc2)cc1 | nt | 14 | nt | 22% | nt
Cc1ccc(S(=O)(=O)c2ccc(C)cc2)cc1 | -7% | -6 | -2% | -4% | -11%
CCC(=O)Nc1cccc(C2=NOC3(C2)C[C@@H](C(N)=O)N(C(=O)c2cc([N+](=O)[O-])cc([N+](=O)[O-])c2)C3)c1 (stereo partly drawn) | 3% | 2 | 7% | 8% | -2%
O=C(O)c1ccccc1NS(=O)(=O)c1ccc(NNC(=S)Nc2ccc(OC(F)F)cc2)c([N+](=O)[O-])c1 | 10µM*[quencher] | 14 | 7.1µM* | ? | 25µM*
OC(CNCC(c1ccc(Cl)cc1Cl)c1c[nH]c2ccccc12)c1ccccc1 (stereo not drawn) | ? | -2 | ? | 50µM* | -9%
CSCC[C@H](NC(=O)[C@H](CC(C)C)NC(=O)CNC(=O)[C@H](Cc1ccccc1)N(C)C(=O)[C@H](Cc1ccccc1)NC(=O)[C@H](CC(=O)O)NC(=O)[C@@H](N)CC(=O)O)C(N)=O | nt | 0 | nt | 20% | nt
Cc1cc(N=Cc2c(O)n(-c3cccc(C(F)(F)F)c3)c(=O)c3ccccc23)no1 | -6% | 3 | ? | 63µM* | ?
COc1ccc(-c2nc3c(c4c2C[C@H](c2ccccc2)OC4)CN(C(=O)Cc2cccs2)CC3)c(C)c1 | 12%[11.6 µM] | 1 | 4%[11.5 µM] | -3% | 9%[11.6 µM]
CCOC(=O)C1CCN(C(=O)c2c(C)oc3c2C(=O)c2ccccc2C3=O)CC1 | -18% | -47* | -15% | -26% | -2%
COc1ccc(CCN2C(=O)CC(NNc3ccc([N+](=O)[O-])cc3)C2=O)cc1OC (stereo not drawn) | ? | -6 | 11µM* | 1% | -7%
CCOC(=O)c1c(C)oc2c1cc(NS(=O)(=O)c1ccc(C(=O)O)cc1)c1ccccc12 | nt | -20 | nt | 56µM* | nt
CCOc1ccc(Cl)cc1/C=N/O | 0% | -1 | 1% | 5% | 1%
COc1ccc(C2N(c3ccccc3)CCN2c2ccccc2)cc1O | 14µM*[quencher] | -4 | ? | -14% | 10%
COc1ccc(NC(=O)c2cc3c(=O)n(Cc4ccco4)ccc3nc2C)cc1 | 1% | nt | -8% | nt | 3%
O=S(=O)(/N=S1/CC=CCN1S(=O)(=O)c1ccccc1)c1ccccc1 (stereo not drawn) | -1% | 7 | ? | 1.4µM* | ?
CCc1ccc(CNC(=O)c2cnc3sc(N(CC)CC)nn3c2=O)cc1 | -11% | nt | -6% | nt | -4%
COc1ccc(Oc2nc(-c3ccccn3)ncc2OC)cc1 | -6% | -7 | -9% | -18% | 3%
CCC(=Nc1ccc(N)cc1)C1=C(O)C(C(=O)OC)C(C)(C)CC1=O (stereo not drawn) | ? | -48* | 7.1µM* | 45µM* | 14µM*
Clc1ccc(-c2csc(N/N=C\c3cccnc3)n2)cc1 | ? | 2 | ? | 56µM* | 1%
COc1ccc2nc3cc(Cl)ccc3c(Nc3cc(C(C)C)c(O)cc3C)c2c1 | 7.1µM*[quencher] | -24 | 5µM* | 50µM* | ?
SMILES | Tau fluor cs | FBPA coupling cs | Tau fibril ThT | Sfp PPTase inh | Tau FP inhib
Nc1nc(-c2ccco2)c(-c2ccco2)s1 | ? | -10 | ? | 16µM* | -10%
CC(=O)c1cccc(NS(=O)(=O)c2cc(-c3onc(C)c3C)ccc2C)c1 | ? | nt | -4% | nt | -7%
COc1cc(/C=C(\CC(=O)O)c2nc3ccccc3s2)cc(OC)c1O | -22% | 1 | ? | 35µM* | 13%
O=C1/C(=C\c2ccc(O)c(O)c2)SC(=S)N1Cc1ccccc1 | nt | -1 | nt | -19% | nt
Cc1ccccc1/C=N\NC(=O)c1csnn1 | -2% | 0 | ? | 14µM* | -7%
CC(=O)Nc1sc2c(c1C(c1ccccn1)N1CCN(C)CC1)CCCC2 (stereo not drawn) | -9% | 0 | -11% | -6% | -10%
CCOC(=O)CSC1=C(C#N)C(c2ccccc2)C(C(C)=O)=C(C)N1 (stereo not drawn) | -6% | -8 | -4% | 79µM* | -3%
CC(C)=CCC1C(=O)N(c2ccccc2)N(c2ccccc2)C1=O | nt | nt | nt | -7% | nt
O=C1ON=C(c2ccc(Cl)cc2)/C1=C/c1ccc(O)cc1 | -21% | 16 | ? | 22µM* | 3%
CC1=Nc2ccccc2/C1=C\c1nc(-c2ccc(C(F)(F)F)cc2)oc1O | 11µM*[quencher] | -3 | 13µM* | 29% | 3%
CCOC(=O)CN1C(=O)N[C@@H](c2cccc(C(F)(F)F)c2)[C@H](C(=O)OC)[C@H]1C | 3%[11.6 µM] | 1 | 0%[11.5 µM] | 4% | 0%[11.6 µM]
CCC(=O)N1CCc2cc(S(=O)(=O)NCCC(=O)Nc3cccc(SC)c3)ccc21 | -23% | nt | -12% | nt | -9%
Cc1cc(C)n2cc(COc3ccc4ccccc4c3)nc2n1 | 2% | 1 | ? | 13% | 0%
COc1cc(Cl)c(NS(=O)(=O)c2ccc(-c3cnc(C4CC4)o3)cc2)c(OC)c1 | ? | nt | -13% | nt | 10%
Fc1ccc(CSc2nc3ccccc3[nH]2)c2ccccc12 | ? | 0 | -23% | 24% | 25µM*
C/C(=N\NC(=O)c1cc(-c2cccc([N+](=O)[O-])c2)n[nH]1)c1ccccc1O | ? | 0 | 2µM* | -5% | -5%
Cc1ccc(/C=N/n2c(-c3cccc(Cl)c3)n[nH]c2=S)o1 | -27% | -2 | -15% | -8% | 7%
Cc1cccc(-n2cnc(C(=O)O)c2)n1 | -2% | 6 | -5% | 56µM* | -6%
Cc1ccc(NC(=O)c2cn(-c3ccccc3)nc2-c2ccccc2)cc1 | -20% | nt | -16% | nt | -4%
CC(C)c1ccc(SCc2noc(C(=O)NCC3CCCO3)c2C(=O)O)cc1 (stereo not drawn) | -2% | 25 | 7% | 100µM* | -5%
S=C1SCN(CC2CC2)CN1CC1CC1 | 3% | 0 | nt | 35µM* | -18%
Cc1ccc(C2CC(c3ccccc3)=NN2C(=S)Nc2ccccc2)o1 (stereo not drawn) | -12% | -5 | ? | 45µM* | 4%
O=C(Nc1ccc(-c2csc(Nc3ccccc3)n2)cc1)c1cc([N+](=O)[O-])cc(C(F)(F)F)c1 | 4µM*[quencher] | -4 | 3.5µM* | 21% | 0%
O=C(C[n+]1cc(-c2ccc(Cl)cc2)n2c1CCC2)N1c2ccccc2Sc2ccccc21 | -7% | 2 | ? | ? | 10%
